Measured values: PubChem BioAssay AID687016 (The Scripps Research Institute Molecular Screening Center, 2013)
Where “and” joins values, the source holds several entries; their conditions need not be identical. Equal entries are not always repeated. Screen size: about 370,000 compounds; about 2,800 (0.76%) were called active. No stated cut-off is given here; in the data, active means inhibition above about 21%; inactive means the rest. This excerpt belongs to a sample that is enriched for actives. Some structures have more than one record in an assay (separate samples or runs), and their calls can disagree.

Each compound was assayed against E3 ubiquitin-protein ligase UHRF1 (Homo sapiens) (UniProt Q96T88) (assay: blockers of UHRF1 binding to methyl-oligo – biochemical, TR-FRET, human UHRF1, single concentration, counter-screen for MBD2 inhibitor project, primary screen (AID 687016;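 further: UHRF1 SRA domain binding a hemimethylated CpG hairpin DNA probe; 0% = median of test compound wells and 100% = reference inhibitor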)). Details: UHRF1 binding to methylated oligo, at 4.4 µM, stronger effect = higher value.
Sequence of E3 ubiquitin-protein ligase UHRF1 (Homo sapiens) (Q96T88 whole entry, looked up, the tested form may be a part): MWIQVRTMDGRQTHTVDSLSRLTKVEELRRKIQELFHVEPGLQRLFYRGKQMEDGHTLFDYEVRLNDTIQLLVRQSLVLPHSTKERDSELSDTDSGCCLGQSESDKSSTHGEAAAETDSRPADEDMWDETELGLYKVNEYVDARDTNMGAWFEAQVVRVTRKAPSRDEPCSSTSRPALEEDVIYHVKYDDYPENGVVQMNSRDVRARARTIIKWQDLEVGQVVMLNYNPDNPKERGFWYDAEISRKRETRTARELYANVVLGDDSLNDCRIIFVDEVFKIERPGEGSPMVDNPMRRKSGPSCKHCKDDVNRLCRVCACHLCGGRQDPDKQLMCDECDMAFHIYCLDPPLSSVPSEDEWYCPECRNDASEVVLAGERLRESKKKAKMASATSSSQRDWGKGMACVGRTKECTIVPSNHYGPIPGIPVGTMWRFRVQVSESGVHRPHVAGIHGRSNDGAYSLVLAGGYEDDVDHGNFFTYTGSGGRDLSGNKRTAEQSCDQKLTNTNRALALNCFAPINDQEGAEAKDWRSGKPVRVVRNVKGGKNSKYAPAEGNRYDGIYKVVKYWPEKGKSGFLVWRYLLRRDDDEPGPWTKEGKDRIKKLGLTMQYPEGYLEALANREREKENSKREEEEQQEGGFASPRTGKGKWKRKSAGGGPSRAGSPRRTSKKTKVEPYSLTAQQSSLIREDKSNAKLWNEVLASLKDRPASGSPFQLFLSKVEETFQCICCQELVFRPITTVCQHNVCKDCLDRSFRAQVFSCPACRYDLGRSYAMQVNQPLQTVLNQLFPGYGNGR

SMILES	inhibition
CCCCCC(=O)Nc1ccc(-c2cn3cccnc3n2)cc1	23.5% (active)
CC(C)(C)c1cc(=O)n2c(nc3ccccc32)[nH]1	0.39% (inactive)
CCCCC(=O)Nc1ccc(C(=O)NCCCn2ccnc2)cc1	-2.85% (inactive)
Cc1c[nH]c2cccc(-c3ccc(Cl)cc3)c12	-1.82% (inactive)
C=CCOC/C=C/C#CCN(CC=C)Cc1ccc(OC)cc1OC	-1.02% (inactive)
Cc1c(NC(=O)c2cccnc2)c(=O)n(-c2ccccc2)n1C	23.3% (active)
CC(C)Oc1ccc(C2NC(=O)NC2=O)cc1 (centres undefined)	25% (active)
Cc1ccc(C(=O)N(Cc2ccccn2)CC2CCCO2)cc1 (centres undefined)	0.72% (inactive)
O=C(NCC1COc2ccccc2O1)c1ccc(NC(=O)c2cc(F)ccc2F)cc1 (centres undefined)	-0.34% (inactive)
COCCNC(=O)Nc1ccc2nc(-c3ccco3)c(-c3ccco3)nc2c1	91.1% (active)
CC(=O)C1=C(C)NC(=O)NC1c1ccc2c(c1)OCO2 (centres undefined)	0.08% (inactive)
COc1ccc(CCNC(=O)CSc2nc3c([nH]2)c(=O)n(C)c(=O)n3C)cc1	-0.65% (inactive)
CC(C)(C)C(=O)Nc1ccc(-c2cn3cccnc3n2)cc1	-3.25% (inactive)
Cc1ccccc1NC(=O)CN1C(=O)N/C(=C\c2cccn2-c2cccc(C(=O)O)c2)C1=O	74.8% (active)
Cc1ccc(-n2c(COc3ccccc3)nnc2SCC(=O)Nc2ccc3c(c2)OCCO3)cc1	1.6% (inactive)
CCOC(=O)/C(=N\Nc1ccccc1Cl)N(C)C1CCS(=O)(=O)C1 (centres undefined)	23.3% (active)
C[C@@H]1CN([C@H](C)CO)S(=O)(=O)c2ccc(C#C[C@@H](C)O)cc2O[C@@H]1CN(C)Cc1ccc(-c2ccccc2)cc1	0.52% (inactive)
O=C(c1cccc(C(F)(F)F)c1)N1CC[C@H]2[C@H](CCCN2Cc2cc(F)cc(F)c2)C1	-0.64% (inactive)
Cc1cc(C(=O)Nc2ccc(C)c(S(=O)(=O)N3CCOCC3)c2)c2ccccc2n1	6.42% (inactive)
O=C1Nc2ccccc2OC1CC(=O)N1CCCCCCC1 (centres undefined)	-2.05% (inactive)
COc1ccc(-c2nc3ccc(Br)cn3c2Cc2ccc(C)cc2)cc1OC	4.35% (inactive)
COc1cc(NC(=O)C2CCCN(S(=O)(=O)c3ccc(C(C)(C)C)cc3)C2)cc(OC)c1 (centres undefined)	2.42% (inactive)
O=C(CSc1nnc(-c2ccccc2)n1Cc1ccco1)Nc1ccccc1-c1ccccc1	-1.14% (inactive)
CO/N=C(\C(=O)N[C@@H]1C(=O)N2C(C(=O)O)=C(COC(C)=O)CS[C@H]12)c1csc(N)n1 (stereo in doubt)	9.54% (inactive) and 0.92% (inactive) and 27.5% (active)
O=C(Nc1cc(Cl)cc(Cl)c1)OCCN1CCCC12CCC(c1ccccc1)CC2 (centres undefined)	-2.5% (inactive)
Cc1cc(NS(=O)(=O)c2ccc(NC(=O)CSc3nnc(-c4ccc(C(C)(C)C)cc4)n3Cc3ccco3)cc2)nc(C)n1	-1.86% (inactive)
CC(=O)Nc1ccccc1Sc1ccc2c3c(cccc13)C(=O)N(c1ccc(C)cc1)C2=O	21.6% (active)

SMILES	inhibition
O=C(CSc1nnc(-c2cccc(Cl)c2)n1Cc1ccco1)Nc1ccc(OCc2ccccc2)cc1	-1.67% (inactive)
C=CCOc1ccc(/C=C/C(=O)OC(C)C(=O)Nc2ccc(NC(C)=O)cc2)cc1 (centres undefined)	0.2% (inactive)
CCC(O)C1CCN(Cc2cn(-c3ccc(OC)cc3)nc2-c2cccc(F)c2)CC1 (centres undefined)	0.5% (inactive)
O=C(NCc1ccco1)C1CCCN(S(=O)(=O)c2ccc(Cl)s2)C1 (centres undefined)	-1.18% (inactive)
COC(=O)C1CN(CCc2ccccc2)CCS(=O)(=O)N1Cc1ccc(F)cc1 (centres undefined)	2.78% (inactive)
Nn1c(SCC(=O)Nc2cccc3ccccc23)nnc1-c1cc(-c2ccc(F)cc2)n[nH]1	-1.05% (inactive)
COC(=O)c1ccc2nc(-c3cccc(Br)c3)c(Cc3ccccc3C(F)(F)F)n2c1	3.57% (inactive)
O=C(Nc1nc2ccc(Cl)cc2s1)c1cc(-c2ccc(Cl)cc2)nc2ccccc12	1.94% (inactive)
CCCCN1C(=O)C(CC(=O)NCc2cccs2)CC(C(=O)N2CCOCC2)=C1C (centres undefined)	22.9% (active)
COc1ccc(CN(CCN2CCOCC2)C(=O)c2ccc(C)cc2)cc1OC	-0.61% (inactive)
CCC(c1ccc(NC(=O)OC(C)(C)C)cc1)c1cc(OC)cc(OC)c1 (centres undefined)	-0.84% (inactive)
COc1ccnc(C(=O)N2CCC(Oc3cccnc3)CC2)c1	-0.76% (inactive)
Cc1ccc(NC(=O)c2cc(C)nn2-c2ccccc2)c(C)c1	-1.23% (inactive)
CCCCn1c(N)c(N(CC(C)C)C(=O)c2cnc(C)cn2)c(=O)[nH]c1=O	-0.01% (inactive)
Cc1ccc(NC(=O)Cc2cccc(F)c2)c(S(=O)(=O)N2CCOCC2)c1	0.9% (inactive)
COc1ccc(C(=O)OCCN2CCN(C3CN(Cc4cn(Cc5ccccc5F)nn4)S(=O)(=O)C3)CC2)cc1OC (centres undefined)	16.4% (inactive)
Fc1cccc(Cc2c(-c3cccc(Cl)c3)nc3ccc(Br)cn23)c1	1.63% (inactive)
COC(=O)[C@]12C[C@H](CC(=O)NCc3cccs3)C(=O)N(CCc3ccc(OC)c(OC)c3)C1=C[C@H](C(C)C)O[C@@H]2C1CC1	-0.69% (inactive)
CC(CN1CCOCC1)c1ccccc1 (centres undefined)	55.2% (active)
C=CCc1cccc2cc(C(=O)Nc3ccc(NC(C)=O)cc3)c(=O)oc12	28.9% (active)
C=CCc1cccc2cc(C(=O)NC3CCCC3)c(=O)oc12	2.45% (inactive)
COc1cccc(NC(=O)c2cc(S(=O)(=O)N3CCc4ccccc43)cn2C)c1	-1% (inactive)
COc1ccc(N2CCN(CCNS(=O)(=O)c3ccc(Cl)s3)CC2)cc1	-0.57% (inactive)
O=C(CN1CCCCC1)Nc1ccccc1Cl	45.6% (active)
CC(CCN1CCC(C(O)(c2ccccc2)c2ccccc2)CC1)Oc1ccc(Cl)cc1 (centres undefined)	1.4% (inactive)
Cc1cc(C(F)(F)F)c(C#N)c(SCC(=O)NC2CC2)n1	25.8% (active)
COc1ccc(NC(=O)CSc2nc3ccccc3c(=O)n2C)cc1	40.1% (active)
